This is a sample that favours compounds with a hit; in the whole collection about 19% have one here.
IL1B secr inh: blocks inflammasome-driven IL-1 beta release; 4.7% of 360,000 active; activity change, % at 57.5 µM; THP-1 LPS/ATP IL-1B secretion, AlphaLISA, 16 h; hits give low values; in the data active = activity change below about -50%; inconclusive = mostly about -30% to -49%
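THP-1 cells pretreated 1 hr with compounds (up to 57.5 uM final), then stimulated with LPS (250 ng/mL final) plus ATP (1.25 mM final); secreted IL-1B measured by AlphaLISA after 16 hr, decreased signal indicating inhibition.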
HT1080 IDH1KD tx: toxicity to HT-1080 IDH1 knockdown cells (counter line); 2% of 360,000 active; Potency, µM (highest dose often 46.1 µM), inactives show top-dose activity, negative = toxicity, most hits filed as cytotoxic; HT-1080 IDH1 knockdown viability, ATP luminescence, 48 h; AID 686971;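 note: potency is the fitted concentration of half-maximal effect; 0% = DMSO wells and -100% = cell-free medium wells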
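IDH1KD HT-1080 cells, 750/well, RPMI + 5% FBS; compound pinned after 2 h settling; 48 h, 37 °C; CellTiter-Glo luminescence; % activity normalised to DMSO and no-cell wells; curves fitted, classed by r2 and efficacy.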
HT1080NT lethal: kills 2HG-producing HT-1080-NT fibrosarcoma cells. HT-1080-NT fibrosarcoma viability, CellTiter-Glo ATP luminescence, 48 h. Potency, µM (highest dose often 46.1 µM), without a hit: at the top dose activity, negative = less viability, usual class: cytotoxic. 1.6% of 360,000 active;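 note: NT is the 2HG producing partner of a matched IDH1 knockdown line; potency is the fitted concentration of half-maximal effect; 0% = DMSO-treated cells and -100% = media-only wells without cells; nearly all actives have a fitted effect of over 55% in size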
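Read-out is CellTiter-Glo luminescence after 10 minutes at room temperature, following 48 hours' compound treatment of HT-1080-NT cells (750 cells/well, RPMI, 5% FBS, 37 degrees C).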
DT40 TDP1 no CPT: qHTS for Inhibitors of human tyrosyl-DNA phosphodiesterase 1 (TDP1): qHTS in cells in absence of CPT; DT40 Tdp1-/- hTDP1 cells, no CPT, ATP luminescence, 48 h; Potency, µM (titrated, usually from 46.2 µM), for inactives: at the highest dose activity change, negative = growth inhibition, actives largely listed as inhibitors; 15% of 420,000 active; note: potency is the fitted concentration of half-maximal effect; nearly all actives have a fitted effect of over 55% in size
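Readout: luminescence from CellTiter-Glo after 30 min in the dark at RT. Cells: DT40 Tdp1-/- with stable hTDP1, 400/well. Exposure: compounds alone, ≥48 hr, 37 °C.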
TDP1 cell CPT: growth inhibition of DT40 Tdp1-/-;hTDP1 cells with camptothecin (screen for TDP1 inhibitors). 12% of 420,000 active. Potency, µM (highest dose often 46.2 µM), for the others: at the top dose activity change, negative = growth inhibition, actives largely listed as inhibitors. chicken DT40 Tdp1-/-;hTDP1 cells + 20 nM CPT, ATP luminescence, 48 h; note: potency is the fitted concentration of half-maximal effect; nearly all actives have a fitted effect of over 55% in size
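Cell growth measured by CellTiter-Glo luminescence after a minimum 48 h, 37 C compound exposure with 20 nM CPT in Tdp1-knockout DT40 cells stably expressing hTDP1, seeded 400/well; qHTS titration format.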
Starred values were filed as active, the others as inactive; ? = inconclusive; . = no result given; [ ] = remark or other dose. Unless noted, calls come from the whole dose curve; as a rule, active = well fitted curve in the direction sought with a large enough effect; inconclusive = small, poorly fitted or top-dose-only effect, or another doubt; inactive = no such curve, though single readings can be large; an effect the other way counts as inactive or inconclusive. Unless noted, % is set by controls: 0 for no effect and ±100 for the full control effect.

SMILES | IL1B secr inh | HT1080 IDH1KD tx | HT1080NT lethal | DT40 TDP1 no CPT | TDP1 cell CPT
CC(=O)c1ccc(S(=O)(=O)N2CCN(C(=O)CSc3ccc(F)cc3)CC2)cc1 | -1.5 | -9.9% | -1.8% | -33.4% | 0.2%
CC(C)c1ccc2[nH]c(O)c(N=NC(=S)NCCc3ccccc3)c2c1 | 27.6 | ? | ? | 8.2µM* | 18.4µM*
CCCCc1ccc(S(=O)(=O)Nc2nnc(C)s2)cc1 | 16.3 | -1.2% | -3.4% | -19.5% | -2.4%
Cc1c(Cl)ccc2c(C(O)CBr)cc(-c3ccccc3)nc12 (centres undefined) | -86.4* | ? | ? | 16.4µM* | ?
CCc1ccc(NC(=O)C2CCCN2S(=O)(=O)c2ccc3c(c2)C(C)(C)C(=O)N3C)cc1 (centres undefined) | 51.6 | 1.2% | -1.6% | -29.6% | ?
OCCOCCn1c(C(CO)Nc2nc(-c3cccc(Br)c3)cs2)nc2ccccc21 (centres undefined) | -23.3 | -14.5% | -10.0% | 18.4µM* | ?
Cn1ccs/c1=N\C(=O)Nc1cccc(Cl)c1 | -1.1 | 9.4% | 7.8% | 23.8% | -1.8%
NC(=O)c1cccc(-c2coc3c(C(=O)NC4CCCCC4)cccc23)c1 | -15.3 | ? | ? | 8.2µM* | ?
Cc1cc(/C=N/NC(N)=S)c(C)n1-c1cccc(Cl)c1 | 82.2 | -11.7% | -29.1% | 16.4µM* | 13µM*
CN(C)c1ncnc2c1ncn2[C@H]1CN(Cc2ccc3c(c2)OCO3)C[C@@H](CO)O1 | -5.3 | 9.1% | -0.1% | ? | -4.8%
COCC(=O)N1CCC2(CC1)CN(C(=O)Nc1ccccc1)C2 | . | . | . | -4.3% | 15.2%
COc1cc(C(C)=O)ccc1COc1ccc(C(=O)O)cc1OC | -0.2 | 23.8% | 22.0% | -2.9% | 22.0%
CCc1ccccc1NC(=O)Nc1cccs1 | -3.2 | 0.3% | 13.1% | -11.5% | -7.0%
O=c1c(-c2ccc(F)cc2)nc2cncnc2n1Cc1ccccc1 | . | . | . | 16.4µM* | ?
Cc1ccc(Sc2ccc(N)cc2C#N)cc1 | -23.8 | -2.0% | -5.3% | -17.0% | -18.5%
CCOC(=O)c1sc(Nc2nc(C)cc(OC)n2)nc1C | 72.4 | 6.1% | 15.6% | 13µM* | ?
CCN(C(=O)CSc1nc(-c2ccc(C(C)C)cc2)no1)c1cccc(C)c1 | . | . | . | ? | 14.6µM*
CCOc1cc(N2CCOCC2)c(OCC)cc1NC(=O)CSc1ncccn1 | 31.4 | -2.7% | 3.0% | ? | -23.0%
COc1ccc(N2CCN(C(=O)Cc3coc4ccc(C)cc34)CC2)cc1 | . | . | . | ? | 18.4µM*
CC(=O)Nc1cc(-c2cccnc2)cn2c(-c3ccc(F)cc3)cnc12 | 6.7 | 3.9% | 1.4% | 23.1µM* | ?
CCc1ccc(C(=O)CN2C(=O)NC3(CCCCCC3)C2=O)cc1 | -26.8 | -14.0% | -6.3% | 23.1µM* | ?
Cc1ccc(/C=C2/C(=O)N(c3ccccc3)C(=S)N2C)o1 | 0.0 | -19.0% | -15.6% | 23.1µM* | ?
CCCCNC(=S)NNC(=O)c1c(Cl)c(C)nn1C | 8.2 | 8.8% | 15.7% | 16.4µM* | 23.1µM*
C#C[C@]1(OC(C)=O)CC[C@H]2[C@@H]3CCC4=C/C(=N/O)CC[C@@H]4[C@H]3CC[C@@]21CC | . | . | . | 18.8µM* | ?
CCCNC(=O)c1ccccc1NC(=O)c1ccc(CSc2ccccc2)cc1 | -0.3 | -17.1% | -24.8% | 20.6µM* | ?
SMILES | IL1B secr inh | HT1080 IDH1KD tx | HT1080NT lethal | DT40 TDP1 no CPT | TDP1 cell CPT
COc1cccc(-c2ncc3ccccc3c2COC(=O)N2CCCCC2)c1 | -0.7 | -6.6% | 1.8% | 16.4µM* | ?
COc1ccc([C@H]2/C=C\CN(C(=O)C3CCCC3)[C@@H](C)C(=O)N2Cc2ccc(F)cc2)cc1 | 21.5 | -24.8% | -19.2% | 7.31µM* | 13µM*
Cc1nnc(SCC(=O)NNC(=O)C(C)C)[nH]c1=O | 0.2 | 10.3% | 12.5% | 6.7% | 0.4%
Cc1cccc(OCC(=O)Nc2ccccc2N2CCCCC2)c1 | 7.2 | 4.1% | 5.0% | ? | 11.6µM*
Cc1ccc(S(=O)(=O)N2CCC(c3nnc(-c4cccc(C)c4)o3)CC2)cc1 | . | . | . | 3.66µM* | 3.66µM*
NC(=O)CCN1CCN(C(=O)c2ccc3nc(Cc4cccc(Cl)c4)oc3c2)CC1 | 4.0 | 5.3% | 0.4% | -8.2% | 2.1%
CCn1c(=O)c(C(C)=O)nc2ccccc21 | 0.0 | 4.3% | 9.8% | -9.6% | -9.3%
CCc1nc2c(OCc3ccccc3C(=O)OC)cccn2c1N(C)C(=O)c1ccncc1 | 23.1 | 5.0% | 13.4% | -23.4% | ?
O=C(CSCc1ccc(F)cc1)N1CCN(c2ccc(F)cc2)CC1 | -14.2 | -12.7% | 1.1% | 12.6µM* | ?
Cc1ccc(Nc2n[nH]c(C)c2[N+](=O)[O-])cc1C | -2.0 | -14.8% | -9.6% | -29.0% | -16.1%
COCC(=O)Nc1ccc(N2CCOCC2)c(S(=O)(=O)Nc2ccccc2OC)c1 | -2.4 | -4.9% | -4.0% | ? | -18.8%
O=C(CSc1nnc(-c2ccco2)n1Cc1ccco1)N1CCOCC1 | 0.0 | 2.8% | 2.2% | -17.1% | -1.3%
Cc1nc2nc(-c3ccc(Cl)cc3Cl)nn2c(C)c1CCC(=O)Nc1ccc(F)cc1 | . | . | . | -0.2% | 0.6%
CN(C)CCSc1nc(N)c2c3c(sc2n1)CN(C)CC3 | 12.0 | -0.6% | 1.4% | ? | ?
CCOC(=O)C1=C(C)NC(C)=C(C(=O)OCC)C1C(=O)OCC(=O)N(CC)C1CCS(=O)(=O)C1 (centres undefined) | 11.9 | 0.0% | 9.6% | -0.9% | 15.3%
Cc1ccc2c(c1)-c1nc(-c3ccc4c(c3)NC(=O)CO4)cc(-c3ccc(Cl)cc3)c1CO2 | . | . | . | 1.3µM* | 1.46µM*
CN(CCc1ccccc1)C1CCCN(S(=O)(=O)N(C)C)C1 (centres undefined) | 3.3 | -0.4% | 7.8% | 8.3% | 16.3%
CNC(=O)N(C1=NCC(C)(C)S1)c1ccc(F)c(Cl)c1 | 12.7 | -29.1% | -18.0% | 18.4µM* | ?
O=C(Nc1ccc(Br)cn1)c1cccc(C(=O)Nc2ccc(Br)cn2)c1 | 40.4 | -4.3% | -3.8% | ? | ?
